# Assay outcomes (PubChem BioAssay)
# A selection: hits, their analogues and other compounds. The true share with any hit is near 3.5%.
# TEAD-YAP inh: TEAD-YAP interaction inhibition | HEK-TIYL cells, TEAD-Gal4/YAP UAS-luciferase luminescence | hit rate 1.4% among 640,000 | inhibition, % at 9.12 µM; in the data active = inhibition above about 32%;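 note: 0% = median of test compound wells and 100% = reference inhibitor wells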
# GPR151 ag: activates the human receptor GPR151; AID 1508602; Q8TDV0; hit rate 1% among 650,000; PathHunter beta-arrestin GPR151 cells, luminescence; activation, % at 11.2 µM; in the data active = activation above about 4.9%;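 note: 0% = median of compound wells and 100% = cells with positive control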
# Target sequence (Q8TDV0 whole entry, looked up): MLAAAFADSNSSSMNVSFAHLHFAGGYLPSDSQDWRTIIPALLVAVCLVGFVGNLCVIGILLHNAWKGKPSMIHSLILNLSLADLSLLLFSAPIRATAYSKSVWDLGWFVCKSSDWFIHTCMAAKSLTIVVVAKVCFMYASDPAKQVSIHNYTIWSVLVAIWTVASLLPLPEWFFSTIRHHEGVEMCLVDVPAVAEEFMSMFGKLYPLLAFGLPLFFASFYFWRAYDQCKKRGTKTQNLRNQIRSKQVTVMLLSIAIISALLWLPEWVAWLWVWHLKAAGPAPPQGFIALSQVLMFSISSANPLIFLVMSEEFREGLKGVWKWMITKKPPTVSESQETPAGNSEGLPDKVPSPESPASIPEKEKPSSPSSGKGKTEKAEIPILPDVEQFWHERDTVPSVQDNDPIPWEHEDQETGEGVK
# MITF primary: blocks human microphthalmia-associated transcription factor | O75030 | AlphaScreen MITF homodimerization, bead proximity signal | inhibition, % at 2.6 µM | hit rate 0.91% among 650,000 | AID 1259374; in the data active = inhibition above about 50%;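 note: 0% = vehicle wells with protein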
# FBW7 act: human FBW7 E3 ligase activation, primary screen; Q969H0; AlphaScreen FBW7–phospho-cyclin E peptide binding, activator screen; hit rate 0.13% among 650,000; normalized activity (activation), % at 26.1 µM; AID 1259310; in the data active = normalized activity above about 1.9%;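 note: purified mutant Fbw7 with reduced substrate affinity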
# GPR151 confirm: human GPR151 activation, confirmation screen | AID 1508609 | 6,700 tested, under 10 active | activation, % at 11.2 µM | shares compounds with GPR151 ag | GPR151 PathHunter beta-arrestin cells, luminescence, 90 min; % of EA-reagent control over plate median;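 active = mean percent activation across replicates above the confirmation screen cutoff of 4.91%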
# GPR119 counter: GPR119 activation, counter-screen for GPR151 activators. AID 1508611. GPR119 PathHunter beta-arrestin cells, luminescence, 90 min; 0 = compound-well median, 100 = enzyme-acceptor control. activation, % at 11.2 µM. hit rate 0.3% among 6,700. shares compounds with GPR151 ag;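 active = mean percent activation in the counterscreen above 29.09%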;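 note: counterscreen on off-target GPR119 to flag nonselective hits from the GPR151 activator screen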
# Numbers without * were called inactive; . = no result shown; ! = not confirmed by another sample.
SMILES,TEAD-YAP inh,GPR151 ag,MITF primary,FBW7 act,GPR151 confirm,GPR119 counter
O=C1NCCN(C/C=C/c2ccccc2)C1CC(=O)N1CCCO1 (stereo not given),1.3,0.4,-2.0,0.0,.,.
CC1=CC(=O)C=C(C)C1=NOC(=O)c1ccc([N+](=O)[O-])cc1,5.2,-1.7,7.7,0.5,.,.
COc1ccccc1C(=O)Nc1ccc(I)cc1Cl,-20.1,7.2*,-22.5,-0.1,0.4,12.1
O=C(O)c1ccc(N2N=C(c3ccccc3)/C(=C\c3cccc([N+](=O)[O-])c3O)C2=O)cc1,-12.9,-1.8,8.0,-0.3,.,.
O=C(CCCn1nnc(-c2c[nH]c3ccccc23)n1)c1ccc(F)cc1,-1.6,-0.4,8.4,0.0,.,.
COc1ccc(C(=O)Oc2coc(CSc3nnc(NC(C)=O)s3)cc2=O)cc1,-3.1,13.1*,-8.0,-0.2,0.6,6.1
Cc1cccc(NC(=S)N(Cc2ccccc2)Cc2cccs2)c1,-10.9,1.4,10.8,0.1,.,.
CCC(C)(C)NC(=O)C1CCN(S(=O)(=O)c2ccc(F)cc2)CC1,0.0,0.0,0.5,-0.2,.,.
CC(=O)O[C@H]1CC[C@@]2(C)C(C[C@@H](OC(C)=O)[C@@]3(C)C4=CC(=O)O[C@@H](c5ccoc5)[C@]4(C)CCC23)C1(C)C (stereo not given in full),0.2,6.5*!,17.4,0.1,0.5,3.8
CCOc1ccc(CN(C(=O)c2cccs2)C2CCS(=O)(=O)C2)cc1 (stereo not given),-9.4,6.8*,4.9,-0.1,0.1,8.9
COc1cc([C@@H]2c3cc4c(cc3[C@@H](O[C@@H]3O[C@@H]5CO[C@@H](C)O[C@H]5[C@H](O)[C@H]3O)[C@H]3COC(=O)[C@H]23)OCO4)cc(OC)c1O,-34.7,1.4,0.1,0.0,.,.
CC(=O)Nc1cnn(-c2ccc(C(=O)N(C)Cc3ccc(Oc4ccccc4)cc3)cc2)c1,11.4,8.4*,5.6,-0.3,1.1,27.5
CS(=O)(=O)N(CC(=O)Nc1cccc(F)c1)c1ccccc1Cl,-5.6,5.0*,0.3,-0.1,0.2,2.1
COc1ccc(Cl)cc1NC(=O)CN(C)CC(=O)Nc1ccc(Br)cc1,4.7,7.5*,6.4,-0.1,0.6,1.3
O=C(O)c1ccccc1-c1ccccc1C(=O)NC1CS(=O)(=O)CC1O (stereo not given),-10.9,5.1*,-14.2,-0.1,2.0,15.5
COc1ccc(NC(=S)NC(=O)c2ccco2)cc1OC,-6.1,-0.6,11.0,-0.3,.,.
Cc1cc(NCCOc2ccccc2)nc(-c2ccc(C(=O)NC3CC3)cc2)n1,-5.5,1.9,6.4,-0.1,.,.
O=[N+]([O-])c1c(Nc2ccc(Br)cc2F)ccc2nonc12,15.6,5.0*,7.5,-0.1,0.1,-6.9
COc1cc(Br)c(C2C(C(=O)OCc3ccccc3)=C(C)NC3=C2C(=O)CCC3)cc1OC (stereo not given),-1.6,0.8,1.8,0.2,.,.
c1ccc(Cc2c[nH]c3ccccc23)cc1,15.7,5.3*,6.2,-0.2,-0.6,5.1
CC(C)OCCCNC(=O)CC1Nc2ccccc2NC1=O (stereo not given),-5.1,-1.5,5.0,0.2,.,.
c1ccc(Cn2c(CSc3nc4ccccc4[nH]3)nc3ccccc32)cc1,-13.3,1.0,-2.0,0.0,.,.
CC(NS(C)(=O)=O)c1ccccc1 (stereo not given),3.9,6.3*,-4.8,-0.1,-0.1,-0.6
C/C(=N\NC(=O)c1cc(-c2ccco2)[nH]n1)c1ccc(O)cc1,6.0,7.4*,8.5,-0.1,0.3,11.3
COc1cccc(OC)c1C(=O)NCc1nc(-c2ccc(C)cc2)no1,8.8,3.1,6.1,-0.1,.,.
SMILES,TEAD-YAP inh,GPR151 ag,MITF primary,FBW7 act,GPR151 confirm,GPR119 counter
CCOC(=O)C1(CCc2ccccc2)CCN(Cc2cnc(C)s2)CC1,-5.3,9.8*,-2.3,-0.1,0.0,-5.9
COc1ccc(NC(=O)CC2C(=O)N(c3ccc(Cl)cc3)C(=S)N2CCCN2CCOCC2)cc1 (stereo not given),1.2,5.0*,11.2,-0.2,0.5,19.0
O=C(NC1CC2CCCC(C1)N2CC(=O)N1CCCc2ccccc21)C1CCCCC1 (stereo not given),7.4,8.7*,14.6,0.4,0.3,5.7
c1nnn(CC2CCOCO2)n1 (stereo not given),7.1,14.6*,11.9,0.1,0.1,-4.9
N/C(=N\N=C\c1ccc2c(c1)OCO2)SC1CC(=O)N(c2ccc(C(=O)O)cc2)C1=O (stereo not given),5.6,0.9,15.1,0.2,.,.
N#Cc1c(NC(=O)c2cccnc2Cl)oc(-c2ccco2)c1-c1ccco1,-0.2,-0.1,22.1,-0.3,.,.
CCOc1cc2c(cc1OCC)C(c1ccc(C(=O)OC)cc1)NCC2 (stereo not given),-4.5,-0.3,12.4,0.0,.,.
Cc1nc2cc(-c3ccc(Cl)cc3)[nH]n2c(=O)c1C,-47.8,3.7,7.1,0.0,.,.
Cn1c(SC/C(O)=C(\C#N)c2nc3ccccc3[nH]2)nnc1-c1ccccc1,-1.7,0.6,-5.3,0.0,.,.
Cc1ccc(-c2cnn3c(NCc4cccs4)ccnc23)cc1,-66.8,0.0,11.1,0.0,.,.
COc1ccc(S(=O)(=O)Nc2cccc3c([N+](=O)[O-])cccc23)cc1OC,-20.3,6.0*,-6.8,-0.2,0.1,6.8
O=C(Nc1ccc2c(c1)OCO2)c1nn2c(C(F)(F)F)cc(-c3ccc(Br)o3)nc2c1Br,-5.7,0.3,14.7,0.2,.,.
COc1ccc(N2CC(c3nc(-c4cc(OC)c(OC)c(OC)c4)no3)CC2=O)cc1Cl (stereo not given),-3.7,-1.5,-2.9,0.5,.,.
COCCCNC(=O)c1cc2c(=O)n3cccc(C)c3nc2n(CCOC)c1=N,4.9,6.6*,27.4,0.0,0.2,-1.3
Clc1nn2cnnc2c2ccccc12,-1.5,6.9*,0.5,0.0,0.1,-6.5
COc1cc(NC(=O)C2CCN(c3ccc(Nc4cc(OC)c(OC)c(OC)c4)nn3)CC2)cc(OC)c1OC,-6.7,7.8*,7.3,-0.2,-0.7,-4.4
COC(=O)c1ccc(CC2(C)C(=O)Nc3ccc(-c4cccnc4)cc32)o1 (stereo not given),13.2,0.5,17.8,0.6,.,.
CCOC(=O)C1CCN(c2nc3ncccc3nc2-c2ccccc2)CC1,-6.0,0.2,-20.6,0.1,.,.
Cc1cc(F)ccc1NC(=O)CN(C)S(=O)(=O)c1ccc2[nH]c3c(c2c1)CCCC3,-7.2,1.5,19.0,0.0,.,.
COc1cc(/C=C/c2ccc(O)c(OC)c2)ccc1O,-54.3,-0.5,-0.1,-0.1,.,.
COc1ccc(-c2noc(CN(C(=O)c3ccccc3F)C(C)C)n2)cc1,-5.0,5.4*,16.1,-0.1,0.1,9.6
Clc1cccc(-c2cnc3ccc(NCc4ccccn4)nn23)c1,5.0,-0.5,-11.9,-0.2,.,.
O=C(COC(=O)c1cc([N+](=O)[O-])ccc1NCCO)Nc1ccc(F)cc1F,-17.1,5.6*,-0.7,-0.1,0.2,-5.1
Cc1nnc2n1CCN(C(=O)c1ccccc1N(C)C)CC2,-6.3,5.2*,-10.1,-0.1,0.9,4.4
Cc1cc(C(=O)Nc2cc(Cl)ccc2O)on1,-29.0,10.4*,5.7,0.0,0.5,11.7
COc1ccccc1Nc1nc(Cl)cc(N)c1[N+](=O)[O-],-1.9,2.8,14.6,-0.1,.,.
